Measured values reported in PubChem BioAssay.
Calls of active or inactive are those of the source.

Columns and labels:
[1] = compounds binding Alexa647 anti-His antibody – biochemical, small-molecule microarray, 635 nm fluorescence, artefact control for SMM control protein annotation, primary screen (AID 1128); conditions: higher = more signal;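 also: score merges feature fluorescence with signal-to-noise for each printed compound spot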
[2] = system: Human papillomavirus type 1a E7 protein (residues 1-88); experiment: HPV1a E7 small-molecule binders, primary screen, biochemical, small-molecule microarray, residues 1-88, 635 nm (AID 1129); conditions: small-molecule microarray binding, fluorescence 635 nm; higher = more signal
[3] = target: Focal adhesion kinase 1 (Homo sapiens) (UniProt Q05397); experiment: PTK2 protein binding on printed compound slides – biochemical, small-molecule microarray, 635/667 nm fluorescence, BSA, DTT, primary screen (AID 1130); conditions: 635 nm fluorescence, higher = more signal;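 also: composite of spot emission at 667 nm and signal to noise over triplicate slides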
Focal adhesion kinase 1 (Homo sapiens), sequence (Q05397 whole entry, looked up): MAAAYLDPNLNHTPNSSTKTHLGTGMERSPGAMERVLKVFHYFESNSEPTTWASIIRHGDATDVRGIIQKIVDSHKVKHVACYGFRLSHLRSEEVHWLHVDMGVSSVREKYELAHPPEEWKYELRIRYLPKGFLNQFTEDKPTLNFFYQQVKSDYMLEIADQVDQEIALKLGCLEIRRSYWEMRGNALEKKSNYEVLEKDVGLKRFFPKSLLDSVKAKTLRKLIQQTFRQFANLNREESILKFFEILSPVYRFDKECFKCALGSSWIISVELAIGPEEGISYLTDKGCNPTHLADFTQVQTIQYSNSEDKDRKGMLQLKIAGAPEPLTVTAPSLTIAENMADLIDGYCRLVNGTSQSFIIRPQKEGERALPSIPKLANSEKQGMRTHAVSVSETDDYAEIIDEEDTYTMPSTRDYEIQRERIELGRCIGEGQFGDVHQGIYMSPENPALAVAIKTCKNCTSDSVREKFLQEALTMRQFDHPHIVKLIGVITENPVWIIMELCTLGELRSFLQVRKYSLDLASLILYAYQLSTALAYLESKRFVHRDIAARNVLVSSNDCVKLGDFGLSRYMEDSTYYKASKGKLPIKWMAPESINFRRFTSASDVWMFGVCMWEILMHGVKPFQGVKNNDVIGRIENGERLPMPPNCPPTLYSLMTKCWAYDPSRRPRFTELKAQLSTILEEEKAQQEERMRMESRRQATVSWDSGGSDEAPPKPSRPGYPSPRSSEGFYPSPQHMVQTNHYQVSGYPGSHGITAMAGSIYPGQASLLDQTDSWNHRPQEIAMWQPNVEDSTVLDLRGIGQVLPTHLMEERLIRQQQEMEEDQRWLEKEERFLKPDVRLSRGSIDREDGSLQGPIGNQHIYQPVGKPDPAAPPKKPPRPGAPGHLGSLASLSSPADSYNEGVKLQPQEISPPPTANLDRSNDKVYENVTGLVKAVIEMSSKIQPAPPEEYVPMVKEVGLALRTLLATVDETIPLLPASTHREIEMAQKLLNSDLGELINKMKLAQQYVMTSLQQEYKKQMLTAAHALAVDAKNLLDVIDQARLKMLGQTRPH

[4] = system: Fibrinogen (Alexa647-labelled); experiment: Alexa647-fibrinogen binding to printed small molecules – biochemical, small-molecule microarray, 635/667 nm fluorescence, artefact control for SMM control-protein annotation, profiling panel (AID 1131); conditions: fibrinogen-A647 binding fluorescence, higher = more signal;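 also: z-score merges 667 nm fluorescence with per-spot signal-to-noise over triplicate slides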
[5] = target: Follistatin (Homo sapiens) (UniProt P19883); experiment: FST protein binding to printed compounds – biochemical, small-molecule microarray, 635/667 nm fluorescence, primary screen (AID 1132); conditions: 635 nm fluorescence, higher = more signal
Follistatin (Homo sapiens), sequence (P19883 whole entry, looked up): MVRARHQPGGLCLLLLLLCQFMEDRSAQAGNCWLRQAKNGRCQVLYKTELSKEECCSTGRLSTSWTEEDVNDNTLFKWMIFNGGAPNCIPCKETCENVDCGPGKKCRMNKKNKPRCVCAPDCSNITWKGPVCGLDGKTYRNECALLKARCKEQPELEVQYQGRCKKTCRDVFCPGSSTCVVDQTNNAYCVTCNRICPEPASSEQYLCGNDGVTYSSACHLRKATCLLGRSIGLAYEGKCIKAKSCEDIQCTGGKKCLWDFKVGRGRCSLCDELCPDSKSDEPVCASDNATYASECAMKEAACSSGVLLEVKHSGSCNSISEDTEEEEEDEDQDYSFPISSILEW

[6] = target: Fibroblast growth factor 2 (Homo sapiens) (UniProt P09038); experiment: basic fibroblast growth factor binding to printed compounds – biochemical, small-molecule microarray, 635/667 nm fluorescence, primary screen (AID 1133); conditions: FGF2, fluorescence 635/667, higher = more signal
Fibroblast growth factor 2 (Homo sapiens), sequence (P09038 whole entry, looked up): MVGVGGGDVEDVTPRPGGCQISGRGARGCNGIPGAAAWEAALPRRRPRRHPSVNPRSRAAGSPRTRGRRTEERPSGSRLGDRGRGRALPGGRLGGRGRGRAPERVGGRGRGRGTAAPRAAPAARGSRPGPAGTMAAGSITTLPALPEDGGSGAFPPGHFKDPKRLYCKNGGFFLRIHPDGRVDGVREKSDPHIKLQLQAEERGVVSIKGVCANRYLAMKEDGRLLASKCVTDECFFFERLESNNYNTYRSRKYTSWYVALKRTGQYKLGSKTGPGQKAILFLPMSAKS

[7] = JC-1 mitochondrial potential readout, lung cancer cells – cell-based, A549, JC-1 fluorescence, basal, 24 h, 100 nL, profiling panel (AID 1138); conditions: higher = more signal;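 also: A549 lung adenocarcinoma cells under basal conditions with no added stimulus; test concentration not given here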
[8] = system: Lefty1; experiment: Lefty1 protein binding to printed compounds – biochemical, small-molecule microarray, 635/667 nm fluorescence, primary screen (AID 1139); conditions: fluorescence 635/667, higher = more signal
[9] = system: wheat germ agglutinin (Triticum aestivum), Alexa647-labelled; experiment: Alexa647-WGA lectin binding to printed small molecules – biochemical, small-molecule microarray, 635/667 nm fluorescence, artefact control for SMM control-protein annotation, profiling panel (AID 1140); conditions: WGA-A647 binding, 635 nm fluorescence, higher = more signal;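 also: score merges 667 nm feature emission with signal to noise over triplicate slides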
[10] = target: Luciferin 4-monooxygenase (Photinus pyralis) (UniProt P08659); experiment: inhibition of purified Photinus pyralis luciferase – biochemical, luminescence, purified enzyme, 2006 set, primary screen (AID 1141); conditions: purified firefly luciferase, SteadyGlo luminescence, 30 min; higher = more signal, called active from +8 up or from −8 down;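 also: cell-free assay with purified firefly luciferase at 100 ng per well in PBS; test concentration not given here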
Luciferin 4-monooxygenase (Photinus pyralis), sequence (P08659 whole entry, looked up): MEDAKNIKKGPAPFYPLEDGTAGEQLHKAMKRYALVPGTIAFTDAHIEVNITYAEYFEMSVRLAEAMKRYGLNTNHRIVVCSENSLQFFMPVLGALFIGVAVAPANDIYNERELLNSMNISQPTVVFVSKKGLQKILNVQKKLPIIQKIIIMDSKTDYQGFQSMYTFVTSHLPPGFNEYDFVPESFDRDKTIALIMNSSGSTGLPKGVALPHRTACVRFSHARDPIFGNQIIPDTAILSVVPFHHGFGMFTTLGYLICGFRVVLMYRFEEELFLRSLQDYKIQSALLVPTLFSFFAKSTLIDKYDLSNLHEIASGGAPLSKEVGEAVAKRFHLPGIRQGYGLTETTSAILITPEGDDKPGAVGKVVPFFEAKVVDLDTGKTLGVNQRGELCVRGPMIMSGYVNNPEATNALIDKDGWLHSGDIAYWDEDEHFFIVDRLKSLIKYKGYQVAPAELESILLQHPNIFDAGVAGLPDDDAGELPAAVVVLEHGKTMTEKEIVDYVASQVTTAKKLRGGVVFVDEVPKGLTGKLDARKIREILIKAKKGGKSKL

| Compound | composite z-score [1] | composite z-score [2] | composite z-score [3] | composite z-score [4] | composite z-score [5] | composite z-score [6] | z-score [7] | composite z-score [8] | composite z-score [9] | z-score [10] |
| --- | --- | --- | --- | --- | --- | --- | --- | --- | --- | --- |
| C=CCOC(=O)[C@@H]1[C@H]2C(=O)O[C@H](c3ccccc3)[C@H](c3ccccc3)N2[C@H](c2ccc(OCCOC(=O)[C@H]3C[C@H]4C(=O)NCC(=O)N4[C@H]3c3ccc(O)cc3)cc2)[C@@]12C(=O)Nc1ccc(I)cc12 | 1.24 | 1.19 | 0.701 | 0.732 | 1.27 | 1.39 | -1.1 | 1.06 | 0.665 | -0.483 (inactive) |
| COC(=O)Cn1c(C(=O)N(C)C)cc2c1C[C@H]1CN(C(=O)c3ccccc3)[C@@](Cc3ccc(OC)cc3)(C(=O)OC)[C@@H]21 | 0.817 | 0.845 | 0.263 | 0.605 | 0.371 | -0.159 | 0.834 | -0.351 | 0.86 | 0.923 (inactive) |
| C=CC[C@@]12N=C(c3ccc(OCCCO)cc3)O[C@@H]1c1ccccc1N(Cc1ccccc1)C2=O | 2.52 | 1.17 | 0.986 | 0.8 | 1.55 | 1.44 | -0.379 | 1.55 | 1.04 | -2.6 (inactive) |
| CCOC(=O)C1=CC[C@@H](c2ccccc2)N(S(=O)(=O)C[Si](C)(C)C)[C@H]1c1ccccc1 | 1.07 | 1.19 | 0.656 | 0.996 | 1.21 | 0.497 | -1.48 | 0.562 | 0.862 | 2.37 (inactive) |
| C#CCN([C@H](/C=C/C1CC1)[C@@H](O)Cc1ccccc1)[C@@H](Cc1ccccc1)C(=O)OC | 0.482 | -0.517 | -0.113 | -0.408 | 0.794 | -0.182 | 3.47 | 0.683 | -0.34 | 0.778 (inactive) |
| Cc1ccc(S[C@]2(C(=O)NC3CC3)CC(=O)N(Cc3cc(C(F)(F)F)cc(C(F)(F)F)c3)[C@@H]2c2ccc(CO)cc2I)cc1 | 2.99 | 1.03 | 0.941 | 0.103 | 1.09 | 0.483 | -0.271 | -0.337 | 0.0196 | 0.717 (inactive) |
| CCC[C@@H]1C=C(C(=O)OCC)[C@H](c2ccccc2)N1S(=O)(=O)c1ccc(C)cc1 | 0.796 | 1.14 | 0.898 | 0.979 | 0.947 | 0.538 | 2.03 | 0.565 | 1.2 | 1.41 (inactive) |
| CCCCC(=C=CC[C@@H](O)c1cccc(OCCO)c1)C[C@@H](O)COCc1ccccc1 | 0.457 | -0.122 | 0.116 | 0.982 | -0.211 | -0.178 | 0.732 | -0.0843 | 0.498 | -1.88 (inactive) |
| N#Cc1ccc(C(O)C2C=CC3C(=O)NC(=O)C3N2Nc2ccccn2)cc1 (stereo not given) | 0.782 | 0.615 | -0.205 | 0.861 | 0.286 | -0.126 | 1.36 | -0.157 | 0.144 | -1.25 (inactive) |
| Cc1ccc(F)cc1S(=O)(=O)N[C@@H]1CCN(Cc2ccc3[nH]ccc3c2)C1 | 0.426 | 0.479 | -0.105 | -0.0254 | 1.06 | 0.561 | 0.316 | 0.543 | 0.0689 | 0.175 (inactive) |
| C=CCC(OC(C)=O)[C@@H]1[C@@H](N(Cc2cc3ccccc3o2)C(=O)Cc2ccc(OC)cc2)c2cc(OCCCO)ccc2N1C(=O)Cc1ccc2ccccc2c1 (stereo not given in full) | 0.305 | -0.866 | 0.102 | 0.136 | 0.279 | -0.662 | 0.432 | -0.173 | 0.116 | -0.1 (inactive) |
| CC(C)CNC(=O)[C@@]1(C)c2ccccc2C(=O)N(Cc2cc(F)cc(C(F)(F)F)c2)[C@H]1c1ccc(CO)cc1 | 0.83 | 0.85 | 0.0301 | 0.51 | 1.16 | 0.803 | 0.165 | 0.372 | 0.154 | 0.189 (inactive) |
| CO[C@H]1O[C@H](CO)[C@@H](OC(=O)Nc2ccc3c(c2)OCO3)[C@@H]2OC(=O)[C@@H](Cc3ccccc3)C/C=C/C[C@H](Cc3ccccc3)C(=O)O[C@@H]12 | 2.53 | 1.18 | 0.458 | 0.659 | 0.974 | 0.684 | 2.76 | 0.433 | 0.214 | -1.01 (inactive) |
| CC(C)CNC(=O)[C@@H]1c2ccccc2C(=O)N(Cc2ccccc2)[C@H]1c1ccc(CO)cc1 | 1.85 | 0.601 | 0.0313 | -0.66 | -0.0977 | 0.605 | 0.0606 | -1.7 | -0.481 | 0.0723 (inactive) |
| CC(C)C[C@@H]1NC(=O)[C@H]2C[C@@H](C(=O)NCCCCCNC(=O)CS)[C@@H](c3ccc(O)cc3)N2C1=O | 2.05 | 1.24 | 1.19 | 0.201 | 1.33 | 1.62 | -1.22 | 0.497 | 0.408 | -1.76 (inactive) |
| [N-]=[N+]=Nc1ccccc1[C@@H]1OC(c2ccc(OCCCO)cc2)=N[C@]1(Cc1ccccc1)C(N)=O | 1.91 | 0.445 | 0.474 | 0.899 | 0.207 | -0.425 | 1.86 | -0.188 | 0.619 | -8.14 (active) |
| C#CCN=C(N)N | 0.468 | 0.611 | -0.0375 | 0.802 | 0.785 | 0.388 | -0.317 | 0.858 | 0.299 | 0.523 (inactive) |
| C=CCC(OC(C)=O)[C@@H]1[C@@H](N(Cc2cccc3ccccc23)C(=O)c2ccc(C)cc2)c2cc(OCCCO)ccc2N1C(=O)c1ccc2ccccc2n1 (stereo not given in full) | -0.24 | 0.098 | 0.348 | 0.682 | 0.584 | 0.0013 | 0.644 | 0.644 | 0.391 | -1.05 (inactive) |
| COc1ccc(C(O)C2C=CC3C(=O)N(C)C(=O)C3N2Nc2ccc([N+](=O)[O-])cc2[N+](=O)[O-])cc1OCc1ccccc1 (stereo not given) | 1.05 | 1.19 | 0.368 | 0.545 | 0.699 | -0.0627 | 0.552 | 0.0695 | 1.15 | 0.0945 (inactive) |
| CC(C)[Si](C#CCCCC#N)(O[C@H](c1ccccc1)c1cn([C@H](C)c2ccccc2)nn1)C(C)C | 0.67 | 0.893 | -0.0546 | 0.464 | 0.661 | 0.286 | 2.34 | 0.739 | 0.0425 | -0.863 (inactive) |
| [N-]=[N+]=NCc1ccccc1[C@@H]1OC(c2ccc(OCCCO)cc2)=N[C@]1(Cc1ccccc1)C(=O)NCc1ccccc1 | 0.491 | 1.18 | 1.11 | 0.734 | 0.846 | -0.0705 | 0.012 | -0.0948 | 1.03 | 0.294 (inactive) |
| Cc1c(NC(=O)/C(C#N)=C/c2ccc(Cl)cc2)c(=O)n(-c2ccccc2)n1C | 0.753 | 0.8 | -0.171 | 1.03 | 0.114 | 0.627 | 1.28 | 0.466 | 0.794 | -0.304 (inactive) |
